Source: PubChem BioAssay
TrxR1 inh-1 = inhibitors of rat thioredoxin reductase 1; hit rate 1% among 390,000; Potency, µM (titrated, usually from 114 µM), without a hit: at the top dose activity change, negative = inhibition, actives largely listed as inhibitors; O89049; recombinant rTrxR1, NADPH fluorescence consumption, selenite substrate; AID 588453; note: potency is the fitted concentration of half-maximal effect; % is set by controls: 0 for no effect and ±100 for the full control effect; nearly all actives have a fitted effect of over 65% in size
Target sequence (O89049 whole entry, looked up): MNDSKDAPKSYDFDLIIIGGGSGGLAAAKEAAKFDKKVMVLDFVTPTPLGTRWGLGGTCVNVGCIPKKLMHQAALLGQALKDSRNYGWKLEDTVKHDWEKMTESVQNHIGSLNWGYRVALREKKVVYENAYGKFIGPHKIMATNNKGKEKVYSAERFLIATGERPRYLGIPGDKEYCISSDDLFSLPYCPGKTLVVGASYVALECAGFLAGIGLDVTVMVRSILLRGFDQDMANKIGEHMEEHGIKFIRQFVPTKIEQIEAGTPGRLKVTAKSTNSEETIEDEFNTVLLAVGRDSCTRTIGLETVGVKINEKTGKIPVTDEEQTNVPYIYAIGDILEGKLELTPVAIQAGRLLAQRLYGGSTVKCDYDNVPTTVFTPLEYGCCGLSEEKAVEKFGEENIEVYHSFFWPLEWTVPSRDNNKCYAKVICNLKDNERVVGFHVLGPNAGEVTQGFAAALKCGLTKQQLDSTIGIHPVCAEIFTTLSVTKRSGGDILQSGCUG
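Rat TrxR1 (90 nM in the dispensed reagent) was pre-reduced with 400 uM NADPH for 5 min at room temperature, then incubated with compound for 15 min. After 400 uM selenite was added, NADPH fluorescence (Ex 340/Em 450 nm) was followed for 8 min.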
VDR inh = inhibitors of human vitamin D receptor; P11473; VDR-SRC2-3 peptide fluorescence polarization, 2 h; Potency, µM, without a hit: max response, negative = inhibition, most hits filed as inhibitors; hit rate 0.93% among 400,000; AID 504847; note: potency is the fitted concentration of half-maximal effect; % is set by controls: 0 for no effect and ±100 for the full control effect
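Compounds are added to VDR with labelled SRC2-3 coactivator peptide and held 2 h at room temperature. Inhibition of the VDR–peptide interaction is then read as a change in fluorescence polarization.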
GCN5L2 inh = GCN5L2 (KAT2A) acetyltransferase inhibition | Q92830 | GCN5L2 HAT assay, ThioGlo1 CoA-SH fluorescence | Potency, µM (titrated, usually from 58.9 µM), for the others: top-dose activity change, negative = inhibition, usual class: inhibitors | hit rate 0.21% among 390,000; note: potency is the fitted concentration of half-maximal effect; % is set by controls: 0 for no effect and ±100 for the full control effect
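GCN5L2 (20nM final) in 50mM HEPES, 0.1mM EDTA pH 7.5, 0.01% Tween-20 was preincubated 15 min at room temperature with compound, then given ThioGlo1 (50uM), H3(1-25) peptide (75uM) and acetyl-CoA (70uM); CoA-thiol fluorescence (Ex340/Em540) was read at 0 and 20 min.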
TrxR1 substrate = substrates of rat thioredoxin reductase 1; Potency, µM (top dose mostly 114 µM), without a hit: at the top dose activity change, negative = substrate turnover; purified TrxR1 substrate turnover, NADPH consumption readout; O89049; hit rate 0.01% among 390,000; AID 588456; note: potency is the fitted concentration of half-maximal effect; % is set by controls: 0 for no effect and ±100 for the full control effect; nearly all actives have a fitted effect of over 50% in size
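Rat TrxR1, dispensed at 90 nM, was prereduced with 400 uM NADPH (final) for 5 min at ~22 deg C, then incubated with compound 15 min before 400 uM selenite. A first-read NADPH fluorescence drop versus no-compound background flagged substrates.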
TRb-SRC2 inh = TRb-SRC2 (human) interaction inhibition; AlphaScreen TRb LBD-SRC2 peptide binding, luminescence; shares compounds with TrxR1 inh-1; hit rate 50% among 30; Potency, µM; calls by dose curve
HepG2 viability = HepG2 cytotoxicity, 72 h ATP readout; shares compounds with TrxR1 inh-1; HepG2 viability, ATP luminescence (CellTiter-Glo), 72 h; hit rate 50% among 40; Potency, µM; calls by dose curve
AR-SRC2 inh = disrupts human androgen receptor binding to SRC2 peptide; shares compounds with TrxR1 inh-1; calls only; AR-LBD Tx-SRC2-3 fluorescence polarization, 3 h; 25 tested, under 10 active; AID 2448; call rule not given here
PPARg-DRIP2 inh = selectivity of TRb-SRC2 inhibitors: human PPARgamma coactivator binding inhibition | shares compounds with TrxR1 inh-1 | PPARg LBD / Texas Red DRIP-2 peptide, fluorescence polarization, 3 h | Potency, µM | 25 tested, under 10 active | AID 2449; calls by dose curve
VDR-SRC2 FP sel = disrupts human vitamin D receptor binding to SRC2 peptide; shares compounds with TrxR1 inh-1; 25 tested, under 10 active; Potency, µM; VDR LBD/SRC2-3 peptide, fluorescence polarization, 3 h; calls by dose curve
GR inh = counter-screen for TrxR1 inhibitors: human glutathione reductase inhibition. shares compounds with TrxR1 inh-1. purified GR, DTNB reduction absorbance 405 nm kinetic. activity change, negative = inhibition, % at 57.1 µM. 55 tested, under 10 active. AID 652020
TrxR1 inh-2 = rat TrxR1 inhibition, primary screen retest | Potency, µM, most hits filed as inhibitors | AID 652023 | recombinant TrxR1, NADPH fluorescence consumption, selenite substrate | shares compounds with TrxR1 inh-1 | hit rate 50% among 55
TrxR1 insulin = inhibits TrxR1-driven insulin reduction | shares compounds with TrxR1 inh-1 | TrxR1 Trx-coupled insulin reduction, NADPH absorbance 340 nm | Potency, µM | hit rate 20% among 55 | AID 652037;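 active = compounds with a measured potency under 100 micromolar; inconclusive = filed, but no rule given; inactive = potency at or above that, or unmeasurable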
TrxR1 inh-3 = rat thioredoxin reductase 1 inhibition, DTNB assay; hit rate 90% among 55; purified TrxR1, DTNB reduction, A412; Potency, µM; shares compounds with TrxR1 inh-1; AID 652256;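 active = a half-inhibiting concentration could be measured and was below 100 µM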
Starred values were filed as active, the others as inactive; i = inactive; ? = inconclusive; . = not tested or not shown; ! = a repeat was not active; [ ] = remark or other dose. Shown are actives, neighbours in structure and some others; about 1.8% of the full set was active somewhere. Unless noted, calls come from the whole dose curve; as a rule, active = well fitted curve in the direction sought with a large enough effect; inconclusive = small, poorly fitted or top-dose-only effect, or another doubt; inactive = no such curve, though single readings can be large; an effect the other way counts as inactive or inconclusive.

SMILES	TrxR1 inh-1	VDR inh	GCN5L2 inh	TrxR1 substrate	HepG2 viability	TrxR1 insulin	TrxR1 inh-3	others
CCN(CC)C(=O)COC(=O)c1ccc(S(C)(=O)=O)c([N+](=O)[O-])c1	.	.	.	.	?	.	.
COc1cc2nc(NC3CCN(C)CC3)nc(N3CCCN(C)CC3)c2cc1OC	?	.	.	37%	.	.	.
C/C=C\C=C\C(=O)Nc1cccc(C2=NOC3(C2)C[C@@H](C(N)=O)N(C(=O)C(c2ccccc2)c2ccccc2)C3)c1 (some centres not stated)	13µM*	-22%	21%	-3%	.	i	i
COc1cc(C(c2nnnn2C(C)(C)C)N2CCN(c3nc4ccccc4s3)CC2)ccc1O (configuration not stated)	13µM*	-20%	-16%	10%[57.1 µM]	.	i	0.16µM*	GR inh=-3;TrxR1 inh-2=?
CC1CCC(NC(=O)COC(=O)c2ccc3ncsc3c2)CC1 (configuration not stated)	20%	-2%	-1%	7%	.	.	.
CCN(CC)CC(=O)c1c(C)n(C)c2ccc(OC)cc12	20%	.	.	3%	.	.	.
CCc1c(C(C)S(=O)(=O)c2ccccc2)[nH]c(=O)n1CC (configuration not stated)	1.8µM*	-24%	-7%	-16%[57.1 µM]	.	4µM*	0.045µM*	GR inh=-13;TrxR1 inh-2=2.4*
CC(C)(C)CC(C)(C)N=C1Nc2ccc([N+](=O)[O-])cc2N[C@]12C[C@H]1CCCC(=O)N3CC[C@@H](C2)[C@@H]13	-10%	.	.	-13%	.	.	.
NC(=N\N=Cc1ccccc1)/C(N)=N/N=Cc1ccccc1	12%[57.1 µM]	-4%	.	8%[57.1 µM]	.	.	.
CCOc1ccc(C2c3c(oc4ccccc4c3=O)C(=O)N2CCCN2CCOCC2)cc1OCC (configuration not stated)	?	-15%	-12%	2%	.	.	.
COc1cccc(OC)c1-c1cc(CCCc2cc(-c3c(OC)cccc3OC)nc3ccccc23)c2ccccc2n1	-3%	.	.	-1%	.	.	.
CCOC(=O)C1CCN(C(c2ccccn2)c2c(C)[nH]c3ccccc23)CC1 (configuration not stated)	2.5µM*	?	-3%	1%	.	i	0.19µM*	GR inh=-25;TrxR1 inh-2=1.5*
COCCn1nnnc1C(c1ccc(O)c(OC)c1)N1CCc2ccccc2C1 (configuration not stated)	5.6µM*	-20%	?	20%[57.1 µM]	.	i	0.27µM*	GR inh=0;TrxR1 inh-2=4.7*
Cc1cccc(C(=O)Nc2nnc(S(=O)(=O)N(C)Cc3ccco3)s2)c1	45µM*!	89µM*!	-7%	0%	.	?	49µM*	GR inh=-3;TrxR1 inh-2=?
CCOc1ccc(NC(=O)c2sc3nc4c(c(-c5ccc(OC)cc5)c3c2N)C(=O)CC(C)(C)C4)cc1	4%	5%	-11%	0%	.	.	.
CN1c2ccccc2N(C)C1(C)c1cccc2ccccc12	50µM*	-27%	-6%	-8%	.	i	4.4µM*	GR inh=-15;TrxR1 inh-2=?
COC(=O)c1ccccc1S(=O)(=O)N(Cc1ccco1)Cc1cc2cc(OC)ccc2[nH]c1=O	10µM*	-3%	0%	24%	.	i	7.4µM*	GR inh=0;TrxR1 inh-2=6*
